The list is not random: actives were taken first. Their share in the collection is about 0.5%.
RTF Ca sens inh – cardiac RTF calcium desensitization; AID 493244; actives 0.12% (n = 340,000); IANBD-labeled cardiac RTF, Ca2+ fluorescence; inhibition, % at 7.15 µM; P19429+P45379;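 active = inhibition above the mean inhibition of all tested compounds plus 3 SD, cut at about 17% in these data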;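 also: assay run at fixed EC70 calcium of 1.6 mM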
C-LANA FP – KSHV C-LANA DNA binding inhibition; MBP-C-LANA/FAM-LBS DNA binding, fluorescence polarization; inhibition, % at 9 µM; actives 0.078% (n = 340,000);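 active = highest replicate inhibition at or above 60% at 9 µM, even if other replicates fall short; inactive = all replicates below 60% inhibition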;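 also: 0% = neutral control wells and 100% = 4 µM acridine orange control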
Keap1 Nrf2 FP – inhibitors of human Keap1-Nrf2 protein-protein interaction | actives 0.15% (n = 340,000) | Keap1 Kelch-Nrf2 peptide fluorescence polarization, 1536-well | inhibition, % at 9.4 µM | AID 504523; in the data active = inhibition above about 12%;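 also: human Keap1 Kelch domain with fluorescein labeled Nrf2 9mer peptide probe; 0% = neutral control wells and 100% = peptide positive control; higher means more block of Keap1 binding to Nrf2 peptide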
Target sequence (Q14145 whole entry, looked up, the tested form may be a part): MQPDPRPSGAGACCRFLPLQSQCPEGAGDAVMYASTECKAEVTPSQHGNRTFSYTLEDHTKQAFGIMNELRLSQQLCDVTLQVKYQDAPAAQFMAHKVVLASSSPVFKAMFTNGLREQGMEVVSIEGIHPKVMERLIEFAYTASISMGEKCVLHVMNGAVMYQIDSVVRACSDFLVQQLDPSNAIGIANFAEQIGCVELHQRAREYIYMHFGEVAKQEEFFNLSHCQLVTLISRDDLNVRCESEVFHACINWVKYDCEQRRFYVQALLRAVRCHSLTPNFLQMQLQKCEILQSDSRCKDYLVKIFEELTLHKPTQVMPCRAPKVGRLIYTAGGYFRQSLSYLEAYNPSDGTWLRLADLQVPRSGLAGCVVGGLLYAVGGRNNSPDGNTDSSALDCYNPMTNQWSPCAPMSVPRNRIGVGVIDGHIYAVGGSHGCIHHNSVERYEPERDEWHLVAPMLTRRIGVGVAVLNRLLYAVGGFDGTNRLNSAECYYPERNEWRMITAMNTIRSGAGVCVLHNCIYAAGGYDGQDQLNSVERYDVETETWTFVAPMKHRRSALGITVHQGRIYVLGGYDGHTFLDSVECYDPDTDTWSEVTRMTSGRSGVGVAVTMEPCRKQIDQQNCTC
cardiac RTF act – cardiac RTF calcium sensitization; activation, % at 7.2 µM; IANBD-labeled TnC RTF fluorescence at EC20 calcium; 0% EC20 calcium, 100% full calcium; actives 0.24% (n = 340,000); AID 493008;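 active = activation above the mean over all tested compounds plus 3 SD, cut at about 30% in these data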;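 also: rise in fluorescence read as greater calcium sensitivity of cardiac thin filaments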
The depositor's hits bear a star; i = inactive; . = no result shown; + = active, no number.

SMILES	RTF Ca sens inh	C-LANA FP	Keap1 Nrf2 FP	cardiac RTF act
CN1CC=C2C(C#N)=C(N)C(C#N)(C#N)C(CCc3ccccc3)C2C1 (stereo unspecified)	-28	51	20*	35*
CCCCN1C(=O)/C(=C/C=C2/CC(C)(C)CN2C)SC1=S	-457	-19	-122	396*
CC(C)(C)c1ccc(C(=O)n2cnc3ccccc32)cc1	-1	7	-4	50*
CCCN1C(=O)/C(=C/C=C2\N(CC)c3ccccc3C2(C)C)SC1=S	-69	-1	-46	52*
Nc1c(C(=O)C2CC2)sc2nc(-c3cccs3)cc(C(F)(F)F)c12	-36	-15	-39	46*
CSc1ccc(/C=c2\s/c(=C\C(=O)C(C)(C)C)n(CC(=O)NCCC3=CCCCC3)c2=O)cc1	4	17	7	8
Cc1c(NC(=O)Nc2ccc3c(c2)OCO3)cccc1[N+](=O)[O-]	-4	1	-3	0
CCOc1ccc(N=C2NC(=O)S/C2=C\c2ccc(Cl)cc2)cc1	9	0	0	5
COc1cc(/C=C2\SC(=Nc3ccc(Cl)c(C(=O)O)c3)NC2=O)c(Br)c(Br)c1O	-135	-55	-92	70*
O=C(CSc1nnc(NC(=O)C2CC2)s1)Nc1ccc(F)cc1F	-12	-1	-3	5
O=C1C=C(O)c2c(O)cc(O)c(O)c2C1=O	31*	117*	19*	-44
CCOc1ccc(C2OC34CCCCC3C(C#N)(C#N)C2(C#N)C(=N)O4)cc1OC (stereo unspecified)	-35	42	19*	29
Cc1ccc(CCC(=O)Nc2cc(Cl)ccc2Cl)o1	-7	1	-4	39*
COCCCNc1c2c3c(cccc3[nH]c1=O)C(=O)c1ccccc1-2	i	184*	167*	+
Clc1ccccc1OCc1nn[nH]n1	-3	3	2	4
CCOC(=O)/C(C#N)=C\C=C1C=CN(C)C=C1	-76	-43	-143	59*
COc1ccc(C(=O)NCC(=O)N2CCN(C(=O)c3ccco3)CC2)cc1	2	-2	1	-2
Cc1ccc(OCCCC(=O)NC2CCCCC2)cc1	-3	0	-4	38*
CN(C)c1ccc(/C=C(\C#N)C(=O)Nc2nc3c(s2)CCN(Cc2ccccc2)C3)cc1	-67	-1	2	83*
Cc1cc(S(=O)(=O)NC2CCN(Cc3ccccc3)CC2)c(C)cc1Cl	-6	82*	0	1
Cc1oc2c(cc(NS(=O)(=O)c3ccc4c5c(cccc35)C(=O)N4)c3ccccc32)c1C(=O)OC(C)C	-6	0	0	9
CN(C)CCNc1ccc(CO)c2sc3ccc(O)cc3c(=O)c12	-9	-11	-10	-3
CCCCN1C(=O)/C(=C/C=C2\Oc3ccccc3N2CC)SC1=S	-241	1	-8	186*
COc1ccc(-n2c(O)c(/C=N/NS(=O)(=O)c3cc(C)ccc3C)c3ccccc3c2=O)cc1OC	-70	-6	-117	114*
CCOCCn1c(N2CCCC2)nc2c1c(=O)n(C)c(=O)n2C	-8	-3	1	-6
SMILES	RTF Ca sens inh	C-LANA FP	Keap1 Nrf2 FP	cardiac RTF act
O=C(CCN1C(=O)/C(=C/c2ccccc2)SC1=S)NNC(=O)c1cccnc1	-43	-1	5	35*
O=C(CSc1nnc(NC(=O)c2ccc(F)cc2F)s1)NC1CC1	-5	-1	-3	-1
O=S(=O)(O)c1cc(Cl)cc(N=Nc2ccc(O)cc2O)c1O	15	84*	-2	-30
Cc1cc(C)n(Cc2ccc(C(=O)O)cc2)n1	0	1	-2	-1
CCOC(=O)[C@H]1[C@H]2COc3ccccc3[C@@H]2N2C(=O)CN(Cc3ccc(C)cc3)C(=O)[C@@]12C	-62	61*	8	19
CCOc1ccc(N(C)c2ccc(/C=C3/SC(=S)NC3=O)cc2)cc1	-59	-2	-5	45*
COc1ccc(S(=O)(=O)Cc2ccc(C(=O)NC(C)C)o2)cc1	-8	0	-3	0
O=C(C=C(C(=O)c1ccccc1)c1ccccc1)c1ccccc1	1	2	-2	0
CCOc1ccccc1/C=C(/NC(=O)c1ccccc1)C(=O)N1CCCCC1	-2	0	0	-2
Cc1cc(N2CCCC2)ccc1/C=C1\NC(=S)N(C)C1=O	-119	-16	-22	53*
CN(C)c1ccc(N=Nc2ccc(S(N)(=O)=O)cc2)cc1	-5	-2	3	1
CSCCC(NS(=O)(=O)c1ccccc1)C(=O)OCc1cc(=O)oc2cc(O)ccc12 (stereo unspecified)	-5	0	4	-4
CN(C)CCCNc1cc(O)c2ncccc2c1	-22	23	22*	-5
Cc1ccc(NC(=O)COCC(=O)Nc2ccc(C)cc2)cc1	3	-1	-1	-3
COc1ccccc1C(=O)NC(=O)COC(=O)CCOc1ccc(C)cc1	-19	0	0	-2
CC1CCN(c2ccc3c(c2)S(=O)(=O)c2cccc(C(=O)NC4CCCCC4)c2C3=O)CC1	-15	2	-9	33*
COc1ccc(N=Nc2ccc(N)nc2N)cc1	0	0	-3	-6
CCOCCn1ccc2c(OCC(=O)NCc3ccccc3)cccc2c1=O	-27	.	.	12
COc1ccc(-c2ccc3c(c2)C2CC3CCN2S(=O)(=O)c2ccccc2C)cc1 (stereo unspecified)	-1	3	-2	-10
Nc1ccc2cc3[nH]c4cc(N)ccc4c3nc2c1	i	164*	161*	+
CCc1nn(CCCC(=O)N2CCN(c3cccc(C)c3C)CC2)c(=O)c2cc3occc3n12	8	0	-1	2
CCC(CO)N=CC1=C(O)CC(c2ccccc2)CC1=O (stereo unspecified)	-3	0	1	-4
O=C(NCC(c1ccco1)N1CCc2ccccc2C1)c1ccc(Br)cc1 (stereo unspecified)	-1	0	-3	1
Nc1ccc2c(c1)Cc1c(F)cccc1-2	-1	-1	-2	2
Cc1ccc(N=Cc2sc(O)c3ccccc23)c(C)c1	-15	0	-7	49*
SMILES	RTF Ca sens inh	C-LANA FP	Keap1 Nrf2 FP	cardiac RTF act
COCCCNC1=C(Cl)C(=O)c2ccccc2C1=O	-4	-1	0	-2
O=C(NCc1ccc(F)cc1)c1cccc2c1C(=O)c1ccc(N3CCOCC3)cc1S2(=O)=O	-6	15	1	12
CCOC(=O)c1cc(C#N)c(SCC(=O)c2cc(C#N)c(SC)nc2C)[nH]c1=O	-72	31	9	58*
CS(=O)(=O)Nc1nc2n(n1)C(c1ccccc1)C=C(c1ccc(Br)cc1)N2 (stereo unspecified)	-78	74*	35*	82*
NS(=O)(=O)c1ccc(N2N=C(c3ccccc3)CC2c2ccccc2)cc1 (stereo unspecified)	-48	-2	2	43*
Cc1cccc(OCc2nn[nH]n2)c1C	6	2	-2	165*

Assay outcomes: PubChem BioAssay, several laboratories
